Test results as given in the supplement of paper PMC11417369.
Whole data set: some 25,000 sequences, median “ln(normalized median fluorescence intensity)” near 7.1, cut for the highest 2% near 10. The list comes from a sample in which the highest values are over-represented; it also holds similar and randomly drawn sequences.

The sequences below were run on PfSIP2 AP2 domain 1 (GST-tagged) (assay: gcPBM binding intensity (ln(normalized median fluorescence intensity)); higher = stronger DNA binding).
Outline: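 GST-tagged P. falciparum DNA-binding domains, expressed in E. coli (about 25 μg on average), were applied for 1 h to an Agilent 4 × 180k array of primer-extended double-stranded 36-bp intergenic genomic probes plus negative controls. The binding buffer was 1× PBS with 1% milk, 0.2 mg/ml BSA, 0.5% salmon testes DNA and 0.03% Triton X-100. Bound protein was detected with Alexa488 anti-GST antibody and scanned at 488 nm. Binding intensity is the highest Masliner-normalised natural-log median intensity across replicate spots of either probe orientation.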
For “AAGATAATTACGCACACACACACACGCCCACAACTA [CACACA_site7255]”, the “gcPBM binding intensity (ln)” value was 7.34.
With TTTTTGTTATTTTTAGTGCACATTTAAGGGTGTATT the “gcPBM binding intensity (ln)” value was 10.4.
In the case of ATATATATATATATTGTGCACAAAAAAAAATAAGCA, the “gcPBM binding intensity (ln)” value was 9.29.
“TATCAATGGAAAATATATATTTGTATATATGTAATA [XGTACX_negctrl_site257]” was tested, and the “gcPBM binding intensity (ln)” value was 7.04.
With “CTATTTTATATGTGCACACATATACACCCACAAATA [CACACA_site1131]” the “gcPBM binding intensity (ln)” value was 9.31.
“ATATAAATATAGTGTGCACACACATAATATATATAT [CACACA_site8713]” was tested, and the “gcPBM binding intensity (ln)” value was 8.66.
With “ATCATATGTATGCATACACACAAAAAGTTATTTATA [CACACA_site6325]” the “gcPBM binding intensity (ln)” value was 7.06.
“TGTATATAATCGAGTGCACACACAAAAAAAAAGTGA [CACACA_site8417]” was tested, and the “gcPBM binding intensity (ln)” value was 10.4.
For “AAAATACACGATAGTTGTACATTAAATGTATACAAT [XGTACX_site360]”, the “gcPBM binding intensity (ln)” value was 6.91.
“ATTTAATTCGTACATACACACGCACATATATATATA [CACACA_site8415]” was tested, and the “gcPBM binding intensity (ln)” value was 8.85.
For “AAATAAGAAAATCATAGTACATAGGAATAGAAGAAC [XGTACX_site3135]”, the “gcPBM binding intensity (ln)” value was 7.59.
In the case of “TGAACACACGAGCACACACACACATCTATATTTATA [CACACA_site6607]”, the “gcPBM binding intensity (ln)” value was 7.22.
With “AATGTGATAATATACACACACGCATATATATATATA [CACACA_site323]” the “gcPBM binding intensity (ln)” value was 9.89.
“TATATATATATAGACACACACACACCCATATATATA [CACACA_site4117]” was tested, and the “gcPBM binding intensity (ln)” value was 9.12.
“ATAAAATAAAATAAATGTACACGAAAAAAAATATTT [XGTACX_site3747]” was tested, and the “gcPBM binding intensity (ln)” value was 7.25.
With “TGATAAAATATTAAATTATTTCTTTATTTAAAGATT [CACACA_negctrl_site370]” the “gcPBM binding intensity (ln)” value was 6.67.
With TAATATATATATATGGTGCATTTAATTTATATATAA the “gcPBM binding intensity (ln)” value was 10.8.
In the case of “TCAACCAAAACATAAGCATGCAATATATTTTTATAC [TGCATGCA_site560]”, the “gcPBM binding intensity (ln)” value was 7.16.
With “ATATATAAAAAATGTGGTACATTCATTTATTATACA [XGTACX_site3495]” the “gcPBM binding intensity (ln)” value was 6.96.
TTTTTTTGTTAAAAGGTGCTAATATATATAAGTGCT was tested, and the “gcPBM binding intensity (ln)” value was 9.03.
With “TCATAAACATTATGCACACAAAAATAAAAAAAAATA [CACACA_site1115]” the “gcPBM binding intensity (ln)” value was 7.52.
For “ATATGTTATATAAATATATATATATATATATATATA [TGCATGCA_negctrl_site594]”, the “gcPBM binding intensity (ln)” value was 9.55.
With “TGTGCACGTTCTGTGACACACATTTAAATGTGCTTA [CACACA_site176]” the “gcPBM binding intensity (ln)” value was 10.7.
“ACCCATTGCTCACGTGCACACATAGAAAAATAATTC [CACACA_site4389]” was tested, and the “gcPBM binding intensity (ln)” value was 10.1.
In the case of “ATATAGGTAAAAAGTATACACACGTTGACACATTCT [CACACA_site1199]”, the “gcPBM binding intensity (ln)” value was 6.95.
“GAATATGAATATTTGCGTACTTATATAACTGTTCTA [XGTACX_site883]” was tested, and the “gcPBM binding intensity (ln)” value was 6.83.
For “TATTATATATATGCACGTACAAAAATAATAAAGGTA [XGTACX_site3506]”, the “gcPBM binding intensity (ln)” value was 7.71.
ATACAGTTGCATATGGTGCACGAATAATACACCTAT was tested, and the “gcPBM binding intensity (ln)” value was 11.3.
In the case of “ACCTTTAATATATACACACACATAAAAAAAATATAT [CACACA_site1843]”, the “gcPBM binding intensity (ln)” value was 7.83.
“ATATTACACATATATGCACACATTGTAGTTATTTAT [CACACA_site8843]” was tested, and the “gcPBM binding intensity (ln)” value was 9.43.
In the case of “ACAAGCTTTCATAAGGTGCAATGATTTAACAAAAAA [GTGCAC_site9726]”, the “gcPBM binding intensity (ln)” value was 10.1.
In the case of “TTATTTACTTATTGCACACATATAAAATATATTTAT [CACACA_site3101]”, the “gcPBM binding intensity (ln)” value was 7.74.
For ATAATATATGTATGTATGCACTTTTATTATTTTTTT, the “gcPBM binding intensity (ln)” value was 8.01.
In the case of “TCCTAATATATGTATGCACACACAATATATACATAT [CACACA_site9111]”, the “gcPBM binding intensity (ln)” value was 7.36.
For “TATATTAACAAAATGGTGCAATAATTTCTATATTGT [GTGCAC_site9430]”, the “gcPBM binding intensity (ln)” value was 9.87.
With “TTTTTTATAAATCAAATGAAAAATAAACTATTCAGA [CACACA_negctrl_site1568]” the “gcPBM binding intensity (ln)” value was 6.59.
With “TAATGTTGAGAATTTTGTACATATAGATCAATTTAT [XGTACX_site5426]” the “gcPBM binding intensity (ln)” value was 6.84.
With “AAAAAAAAAAGAAACACACACATTTGTCTATAATAT [CACACA_site7063]” the “gcPBM binding intensity (ln)” value was 6.8.
“AAATACTGATTTGGTTGTACATGTGCACTATATAAC [XGTACX_site3795]” was tested, and the “gcPBM binding intensity (ln)” value was 11.4.
In the case of “GTATATAATTTATGTGCACACACTCCTATTTTTAGC [CACACA_site49]”, the “gcPBM binding intensity (ln)” value was 8.89.
With “ATATATAACGGGCACACACACATTTACGTATGAATA [CACACA_site1833]” the “gcPBM binding intensity (ln)” value was 7.39.
For “AAAAATAAAGAAACAGGTACGCATATATTAAGATAT [XGTACX_site8097]”, the “gcPBM binding intensity (ln)” value was 7.
With “AAAAAAAAAAAAAAAGCACACACCAATGAGCAGCTT [CACACA_site1845]” the “gcPBM binding intensity (ln)” value was 7.62.
With “AAATTAAAGGCATAAAAGAAAATATTTAATAAAAAA [CACACA_negctrl_site1689]” the “gcPBM binding intensity (ln)” value was 6.57.
For “TTATATAAAGAATGTACACACAGAAATGCACAGACA [CACACA_site5288]”, the “gcPBM binding intensity (ln)” value was 8.26.
For “ACAAAAAAATAAGGTGCACACAAAAAAAAAAAAAAA [CACACA_site8171]”, the “gcPBM binding intensity (ln)” value was 12.
